Bioassay records as filed in PubChem.
Compounds with a hit are over-represented: about 5.9% of the library has one in this group of screens.
GALK inhibitor: qHTS Assay for Inhibitors of Human Galactokinase (GALK) | P51570 | 270,000 tested, 0.007% active | Purified GALK, Kinase-Glo residual ATP luminescence | Potency, µM (titrated, usually from 57.5 µM), for inactives: at the top dose activity change, negative = inhibition, usual class: inhibitors | AID 1868, 2009; also: potency is read from the fitted curve at half-maximal effect
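Luminescence from leftover ATP (Ultra-Glo luciferase/luciferin) served as read-out after a 1 h room-temperature reaction of 5 nM GALK with 35 uM ATP and 100 uM galactose.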
TrxR1 inh: qHTS Assay for Inhibitors of Mammalian Selenoprotein Thioredoxin Reductase 1 (TrxR1): qHTS; Potency, µM (titrated, usually from 114 µM), for inactives: top-dose activity change, negative = inhibition, usual class: inhibitors; 390,000 tested, 1% active; Thioredoxin reductase 1, cytoplasmic (Rattus norvegicus), O89049; recombinant rTrxR1, NADPH fluorescence consumption, selenite substrate; also: potency is read from the fitted curve at half-maximal effect; nearly all actives have a fitted effect of over 65% in size
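Rat TrxR1 (90 nM in the dispensed reagent) was pre-reduced with 400 uM NADPH for 5 min at room temperature, then incubated with compound for 15 min. After 400 uM selenite was added, NADPH fluorescence (Ex 340/Em 450 nm) was followed for 8 min.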
RORgamma inh: qHTS for inhibitors of ROR gamma transcriptional activity; Nuclear receptor ROR-gamma (Mus musculus), P51450; Drosophila S2 Gal4-RORgamma UAS-luciferase reporter, 20 h; Potency, µM (top dose mostly 53.6 µM), without a hit: top-dose activity change, negative = inhibition, usual class: inhibitors; 310,000 tested, 5.4% active; AID 2551, 2010; also: potency is read from the fitted curve at half-maximal effect; nearly all actives have a fitted effect of over 60% in size
Target sequence (P51450 whole entry, looked up, the tested form may be a part): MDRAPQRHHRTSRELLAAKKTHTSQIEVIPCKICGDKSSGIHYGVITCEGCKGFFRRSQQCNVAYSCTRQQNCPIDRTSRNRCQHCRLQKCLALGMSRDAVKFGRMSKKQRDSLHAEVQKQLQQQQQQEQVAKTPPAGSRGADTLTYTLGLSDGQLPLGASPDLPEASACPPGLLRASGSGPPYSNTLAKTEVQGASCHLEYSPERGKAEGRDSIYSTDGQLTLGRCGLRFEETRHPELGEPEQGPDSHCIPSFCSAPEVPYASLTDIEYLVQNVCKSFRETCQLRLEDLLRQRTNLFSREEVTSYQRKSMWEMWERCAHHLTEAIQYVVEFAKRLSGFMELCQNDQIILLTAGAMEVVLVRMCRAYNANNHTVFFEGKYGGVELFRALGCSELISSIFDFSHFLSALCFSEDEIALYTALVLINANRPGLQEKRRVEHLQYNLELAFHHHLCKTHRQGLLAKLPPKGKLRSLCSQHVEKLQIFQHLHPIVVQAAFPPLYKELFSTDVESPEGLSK
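In this cell-based reporter format, copper sulfate (700 uM final) drives Gal4–ROR gamma fusion expression from a metallothionein promoter in Drosophila Schneider cells; compounds preincubated 1 hr, reporter read after 20 hr at ambient temperature.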
TrxR1 substrate: qHTS Assay for Substrates of Mammalian Selenoprotein Thioredoxin Reductase 1 (TrxR1): qHTS; Potency, µM (series often up to 114 µM), for inactives: at the top dose activity change, negative = substrate turnover; 390,000 tested, 0.01% active; purified TrxR1 substrate turnover, NADPH consumption readout; Thioredoxin reductase 1, cytoplasmic (Rattus norvegicus), O89049; also: potency is read from the fitted curve at half-maximal effect; nearly all actives have a fitted effect of over 50% in size
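Rat TrxR1, dispensed at 90 nM, was prereduced with 400 uM NADPH (final) for 5 min at ~22 deg C, then incubated with compound 15 min before 400 uM selenite. A first-read NADPH fluorescence drop versus no-compound background flagged substrates.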
VP16 counter: VP16 counterscreen qHTS for inhibitors of ROR gamma transcriptional activity; Drosophila S2 Gal4-VP16 UAS-luciferase, luminescence, 20 h; Potency, µM (doses to about 53.6 µM), for inactives: at the highest dose activity, negative = inhibition, most hits filed as inhibitors; 310,000 tested, 3.5% active;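 also: Gal4-VP16 expression switched on by copper sulfate through the metallothionein promoter; potency is read from the fitted curve at half-maximal effect; nearly all actives have a fitted effect of over 50% in size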
Coupling enz: qHTS Assay for Inhibitors of Fructose-1,6-bisphosphate Aldolase from Giardia Lamblia: Coupling assay counterscreen. coupling enzyme system counterscreen, AmpLite Red fluorescence. AID 2472, 2010. activity change, negative = inhibition, % at 58.2 µM, hits read low. 290,000 tested, 0.67% active; in the data active = activity change below about -30%
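Fluorescence at 525 nm excitation and 598 nm emission measured inhibition of the coupled detection system without aldolase. Compounds (at 57.5 uM final) were preincubated 10 min at room temperature with coupling enzyme reagent before a 20 min substrate/AmpLite Red step.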
Numbers without * were called inactive; ? = inconclusive; nt = not tested or not shown; [ ] = another dose, or the depositor's remark. Unless noted, calls follow the shape of the dose curve; as a rule, active = well fitted curve in the direction sought with a large enough effect; inconclusive = small, poorly fitted or top-dose-only effect, or another doubt; inactive = no such curve, though single readings can be large; an effect the other way counts as inactive or inconclusive. % is scaled to controls: 0 for no effect and ±100 for the full control effect.

SMILES	GALK inhibitor	TrxR1 inh	RORgamma inh	TrxR1 substrate	VP16 counter	Coupling enz
COc1ccc(-c2c(C)n([O-])c3c([n+]2=O)CCCC3)cc1	3.3%	4.0%	-0.6%	-17.9%	-5.3%	2.5
COc1cc2c3nnc(-c4ccc(F)cc4)c-3cn(Cc3ccccc3)c2cc1OC	-0.6%	-5.8%	11.2µM*	10.5%	7.08µM*	0.2
COc1ccc(-c2n[nH]c(=S)n2C2CCCCC2)cc1	-2.1%	-21.2%	3.16µM*	1.3%	7.08µM*	0.0
CC(C)C(=O)NC(c1cccs1)c1cc([N+](=O)[O-])c2cccnc2c1O (stereo not given)	-0.3%	?	3.16µM*	-23.4%	3.55µM*	-22.4
O=C(CSc1nccn1-c1ccccc1)NCc1ccc(F)cc1	-0.1%	15.7%	-9.5%	7.8%	-8.8%	-2.1
COc1ccc(-c2noc(CN3CCCC(OCc4ccccn4)C3)n2)cc1 (stereo not given)	-1.7%	-17.4%	19.3%	3.3%	6.0%	-3.5
O=S(=O)(c1ccc(Cl)cc1)c1nc(-c2ccco2)oc1SCc1ccc(F)cc1	nt	27.3%	nt	15.1%	nt	nt
COc1ccc(COCC(O)CN2CCC(C(N)=O)CC2)cc1OC (stereo not given)	9.6%	16.1%	33.1%	5.2%	4.4%	1.8
O=C(c1ccc(N2CCCC2)c([N+](=O)[O-])c1)N1CCN(c2ccccn2)CC1	-0.9%	1.8%[11.4 µM]	22.7%	-0.5%[11.4 µM]	-5.2%[10 µM]	1.4
Cc1nc(-c2ccccn2)nc(N(C)c2ccccc2)c1Cl	nt	6.0%	0.316µM*	-5.9%	1.58µM*	-0.3
CC(C)Cc1nc(N2CCN(C(=O)c3ccco3)CC2)c(C#N)c2c1CCC2	0.5%	?	-87.4%	27.3%	?	0.3
CN(C)c1nc(N)nc(/C(C#N)=C/C2CC3C=CC2C3)n1 (stereo not given)	-0.4%	?	12.9%	1.0%	-16.4%	-32.6*
Brc1cccc(Cn2c(-c3cncs3)nc3ccccc32)c1	0.8%	-0.6%	8.91µM*	4.3%	8.91µM*	2.4
CCCCNC(=S)NNC(=O)c1nn(C)cc1Cl	0.2%	-16.9%	14.1µM*	-8.5%	-29.9%	4.4
O=[N+]([O-])c1ccc(C2=NN(c3ccccc3)C(c3ccco3)C2)cc1 (stereo not given)	-2.3%	2.8%[57.1 µM]	20.5%	-24.1%[57.1 µM]	24.6%	-7.9
CC(=O)CC1OC(=O)C(Br)=C1NCc1ccccc1 (stereo not given)	-1.7%	14.1µM*	?	3.2%	20µM*	1.9
S=C(Nc1ccccc1)Nc1ccc(Br)cn1	-4.3%	-42.8%	0.891µM*	6.6%	5.62µM*	5.6
c1coc(C2=Nc3cccc4cccc(c34)N2)c1	-1.9%	35.5µM*	-4.0%	-7.0%	-0.9%	-0.3
COc1cc(/C=C2\SC(=S)N(CC(=O)Nc3ccccn3)C2=O)cc(OC)c1OC	0.1%	-14.6%	-5.0%	-7.4%	-5.7%	-3.3
CC(=C/c1ccccc1)/C=N/n1c(-c2ccncc2)n[nH]c1=S	-3.3%	-12.0%	?	-1.0%	-3.3%	8.4
CCC1C(=O)N=C(SCC(=O)Nc2ccc(C)cc2)N(c2ccccc2)C1=O (stereo not given)	2.4%	21.7%	?	8.9%	0.4%	9.9
CCOC(=O)c1ccccc1NC(=O)c1cn(CC)c2nc(C)ccc2c1=O	-0.6%	15.8%	11.2µM*	-2.1%	?	-9.7
Cc1ccc(/C=N\NC(=O)COc2ccc(C)cc2[N+](=O)[O-])cc1	0.8%	-3.2%	-11.0%	-12.2%	6.3%	-0.6
OCCN(Cc1ccccc1)Cc1cccc(Cl)c1Cl	-1.7%	-7.2%	18.7%	-0.6%	0.1%	-2.2
O=S(=O)(c1ccc(NC(=S)Nc2ccc3c(c2)OCO3)cc1)N1CCOCC1	1.0%	39.8µM*	-8.9%	-5.2%	-5.2%	-0.2
SMILES	GALK inhibitor	TrxR1 inh	RORgamma inh	TrxR1 substrate	VP16 counter	Coupling enz
Cc1ccc(-n2c(=S)[nH]c3sc4c(c3c2=O)CCc2ccccc2-4)cc1	-2.6%	?	0.447µM*	2.0%	0.631µM*	0.3
O=c1[nH]c(=S)[nH]c2sc3c(c12)CCCCCC3	-7.2%	-18.0%[57.1 µM]	14.1µM*	-2.3%[57.1 µM]	?	4.4
COc1cc2[nH]c(=S)n(C3CCCC3)c(=O)c2cc1OC	-0.1%	-0.9%	4.47µM*	-0.9%	2.82µM*	-2.5
O=C(Nc1nnc(-c2ccc3c(c2)CCCC3)o1)C1COc2ccccc2O1 (stereo not given)	0.4%	-2.7%	3.55µM*	-5.1%	7.94µM*	4.8
C/C(=N\NC(=S)Nc1cc(S(=O)(=O)N2CCOCC2)ccc1Cl)c1ccc(N2CCOCC2)cc1	nt	-6.6%	2.82µM*	-5.3%	11.2µM*	2.2
CCOC(=O)SC1=N/C(=C\c2ccc(N(C)C)cc2)C(=O)S1	-1.3%	-32.9%	12.6µM*	-6.1%	?	1.3
COc1ccc(C(=O)C2CCCN(C(=O)CCC3=NNC(=O)CC3)C2)c(C)c1 (stereo not given)	-1.2%	14.6%	0.3%	-0.8%	4.9%	-2.0
O=C(COc1ccccc1)NNC(=S)NC(=O)c1ccccc1	14.2%	?	6.31µM*	0.7%	11.2µM*	2.6
CC1CCc2cc(F)ccc2N1S(=O)(=O)c1ccc(Cl)nc1 (stereo not given)	0.2%	4.0%	?	-5.7%	-11.2%	-4.3
CNC(=S)NCc1ccc(Cl)cc1	nt	-3.7%	nt	-9.4%	nt	nt
COc1ccc(Cn2c(=S)[nH]c3cc(OC)c(OC)cc3c2=O)cc1	-3.0%	-7.6%[57.1 µM]	3.55µM*	2.9%[57.1 µM]	?	1.4
CC(C)NC(=O)N(C)C[C@H]1Oc2ccc(NC(=O)CCN3CCOCC3)cc2C(=O)N([C@H](C)CO)C[C@@H]1C	nt	15.7%	nt	6.5%	nt	nt
CCCCn1c(SCC(=O)N2CCOCC2)nc2ccccc2c1=O	-2.7%	-7.5%	29.3%	-4.0%	4.6%	0.6
CC1CC(NC(=O)/C=C/C(=O)O)CC(C)(C)C1 (stereo not given)	2.4%	4.3%[57.1 µM]	-1.0%	1.5%[57.1 µM]	0.5%	0.8
Cc1cccc(Oc2ncnc(N)c2[N+](=O)[O-])c1C	0.9%	-2.0%	-6.5%	0.6%	-0.1%	2.0
C=CCc1cccc(/C=N/c2ncccc2O)c1O	-2.8%	14.1µM*	-31.7%	11.4%	2.3%	-42.8*
S=c1[nH]nc(COc2ccccc2)n1/N=C/c1ccccc1Br	-3.8%	-19.5%[57.1 µM]	8.91µM*	8.3%[57.1 µM]	?	5.7
COc1ccc(OC)c(S(=O)(=O)N2CCC(C(=O)N3CCOCC3)CC2)c1	-1.5%	-1.8%[57.1 µM]	13.7%	-3.0%[57.1 µM]	-1.3%	2.4
